Measured values: PubChem BioAssay (NCI)
This is part of a sample that, as a whole, favours compounds with a hit. Of some 83,000 tested, about 20% had one in any assay.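 Results are percent growth after 48 hours of single-concentration exposure. 100 means growth as in untreated cells, lower positive values show inhibition; negative values down to -100 show cell death.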 Activity calls are given as the source filed them. The calls were made as follows: active = growth percent below 10; inactive = the rest.

Legend:
Assay in all cases: NCI-60 one-dose screen, 48 h (100 = growth as untreated, 0 = no growth, -100 = all killed)
Conditions in all cases: 10 µM
[1] = system: RPMI-8226 leukemia
[2] = system: OVCAR-8 ovarian
[3] = system: OVCAR-5 ovarian
[4] = system: OVCAR-4 ovarian
[5] = system: SK-OV-3 ovarian
[6] = system: IGROV1 ovarian
[7] = system: OVCAR-3 ovarian
[8] = system: HS 578T breast
[9] = system: NCI/ADR-RES ovarian
[10] = system: T-47D breast

Measured: growth

COc1ccc(/C=C/C(=O)Nc2ccc(-c3nc4ccc(OC)cc4s3)cc2)cc1
inactive: [1] 96.4% | [2] 106% | [3] 108% | [4] 128% | [5] 104% | [6] 118% | [7] 124% | [8] 108% | [9] 101% | [10] 101%

Cc1cc(=O)[nH]c(N/N=C/c2ccccc2O)n1
active: [7] 6.7%
inactive: [1] 68.6% | [2] 83.3% | [3] 95.2% | [4] 22.4% | [5] 78.3% | [6] 59.6% | [8] 104% | [9] 16.3% | [10] 48.7%

O=C(N/N=C/c1cc2ccccc2c2ccccc12)c1cc(O)c(O)c(O)c1
inactive: [1] 78.8% | [2] 48.5% | [3] 90.4% | [4] 26.4% | [5] 78.8% | [6] 58.7% | [7] 58% | [8] 75.4% | [9] 81.4%
active: [10] 2.62%

O=C(Nc1cccc(Cl)c1)Nc1nccs1
inactive: [1] 91.1% | [2] 97.9% | [3] 109% | [4] 90.6% | [5] 100% | [6] 97.5% | [7] 114% | [8] 115% | [9] 91% | [10] 73%

Cn1c([N+](=O)[O-])cnc1/C=C1\Oc2cc(Cl)ccc2C1=O
inactive: [1] 11.7% | [3] 29.1% | [4] 55% | [10] 86.6%
active: [2] -13.3% | [5] -7.2% | [6] -22% | [7] -33.3% | [8] -2.19% | [9] -0.2%

O=c1[nH]c(-c2ccc(Cl)cc2)nc2sc3c(c12)CCCC3
inactive: [1] 96.7% | [2] 68% | [3] 103% | [4] 86.2% | [5] 92% | [6] 82.1% | [7] 101% | [8] 104% | [9] 81.8% | [10] 64.4%

C[C@@H]1C=C2C(=O)O[C@@H]3CC[C@H](C1)[C@]23O
inactive: [1] 75.8% | [2] 78.3% | [3] 104% | [4] 76.5% | [5] 105% | [6] 42.2% | [7] 66.9% | [8] 96.4% | [9] 93.2% | [10] 26.3%

Cc1cc(Cc2cc(C)c(O)c(C)c2)cc(C)c1O
inactive: [1] 58.2% | [2] 61.9% | [3] 106% | [4] 77.1% | [5] 53% | [6] 45.2% | [7] 28.2% | [8] 33.8% | [9] 19.4% | [10] 52.8%

COc1ccc2c(c1)O/C(=C\c1ccc([N+](=O)[O-])s1)C2=O
active: [1] 1.62% | [2] 0.767% | [4] -32.2% | [6] -29.4% | [7] -30.5%
inactive: [3] 61.4% | [5] 60.2% | [8] 18.3% | [9] 54.5% | [10] 16%

O=C1/C(=C/c2ccc([N+](=O)[O-])o2)Oc2ccccc21
active: [1] -0.688% | [2] 2.87% | [3] 8.57% | [4] -68.6% | [6] -22.7% | [7] -69.7% | [10] 8.17%
inactive: [5] 84% | [8] 57.3% | [9] 14.8%

O=[N+]([O-])c1cccc(-c2ncc(-c3ccc(Cl)cc3Cl)[nH]2)c1
active: [1] -8.35%
inactive: [2] 83.5% | [3] 117% | [4] 70% | [5] 115% | [6] 26.6% | [7] 59.8% | [8] 44.9% | [9] 97.2% | [10] 79%

c1ccc(C(NC2CC3CCC2C3)c2ccccc2)cc1 (stereo not given)
inactive: [1] 96.2% | [2] 105% | [3] 101% | [4] 108% | [5] 95.9% | [6] 109% | [7] 114% | [8] 111% | [9] 103% | [10] 99.9%

N#Cc1cccc(OCc2nc(N)nc(N)c2-c2ccc(Cl)c(Cl)c2)c1
inactive: [1] 60.1% | [2] 19.3% | [3] 35.6% | [4] 88.3% | [5] 39% | [6] 17.8% | [7] 38.5% | [8] 49.7% | [9] 34.1% | [10] 71.5%

COc1ccc2c(c1)/C(=C\c1c[nH]c3ccc(OC)cc13)C(=O)N2
inactive: [1] 36.7% | [2] 59.7% | [3] 64.8% | [4] 57.6% | [5] 52.8% | [6] 41.7% | [7] 52.6% | [8] 46.9% | [9] 28.1% | [10] 49.7%

COc1cc(Cl)cc(-c2nn(-c3cccc(NC(=O)Nc4ccc(Cl)c(Cl)c4)c3)cc2-c2ccncc2)c1
inactive: [3] 37.8% | [4] 13.3% | [5] 14.2% | [6] 36.7% | [8] 28.5% | [10] 18.6%
active: [1] -4.44% | [2] 1.93% | [7] 4.12% | [9] 8.59%

O=C(N/N=C/c1ccccc1)C(Oc1ccccc1)c1ccccc1 (stereo not given)
inactive: [1] 98.1% | [2] 100% | [3] 101% | [4] 102% | [5] 104% | [6] 98.9% | [7] 105% | [8] 98.4% | [9] 75.2% | [10] 94.4%

Clc1ccc(-c2cn(-c3ccccc3)c(-c3ccccc3)n2)c(Cl)c1
inactive: [1] 16% | [3] 16.4% | [5] 25.1% | [9] 13.6%
active: [2] 9.55% | [4] -100% | [6] -26.3% | [7] -84% | [8] -20.3% | [10] -17.6%

CN1c2ccccc2[C@]2(Cc3ccccc3)Cc3ccccc3N[C@H]12
inactive: [1] 98.9% | [2] 106% | [3] 93.8% | [4] 91% | [5] 122% | [6] 88.8% | [7] 120% | [8] 110% | [9] 107% | [10] 109%

O=S(=O)(Nc1ccccn1)c1ccc(N=Nc2ccc(O)c3ncccc23)cc1
inactive: [3] 22.4% | [7] 14.4% | [8] 13.5% | [9] 14.1%
active: [1] -15.1% | [2] 1.26% | [4] 8.85% | [5] -7.21% | [6] -1.59% | [10] -6.2%

N#CCCN1C/C(=C/c2ccc(Cl)cc2)C(=O)/C(=C/c2ccc(Cl)cc2)C1
inactive: [9] 11.1%
active: [1] -15.5% | [2] -22% | [3] 4.05% | [4] 8.18% | [5] -10.2% | [6] -66.7% | [7] -48.6% | [8] -9.16% | [10] 8.7%

Fc1cc(C(F)(F)F)ccc1-c1cncnc1NC1CCCCCC1
inactive: [1] 76.1% | [2] 87.1% | [3] 106% | [4] 85.3% | [5] 101% | [6] 96.8% | [7] 109% | [8] 102% | [9] 91.4% | [10] 91.8%

COc1cc(CNc2ccccc2C(=O)N2CCN(C(=O)c3cc(-c4cc(OC)c(OC)c(OC)c4)n4nc(-c5ccccc5)cc4n3)CC2)cc(OC)c1OC
inactive: [1] 52.1% | [2] 65.1% | [3] 88.1% | [4] 61.5% | [5] 59.9% | [6] 44.7% | [8] 42.9% | [9] 15.6% | [10] 60.6%
active: [7] 4.83%

C#Cc1ccc(-n2c(/C=C/c3ccc(Cl)c(F)c3)nc3ncccc3c2=O)cc1
inactive: [3] 24.1% | [8] 13.8%
active: [1] -14.9% | [2] -17.4% | [4] -88.5% | [5] -7.71% | [6] -54.5% | [7] -79.8% | [9] 1.19% | [10] -39%

COc1ccc2c(c1)C(=O)c1c-2c(OCCN2CCCCC2)nc2ccc(OC)cc12
active: [6] 4.11%
inactive: [1] 16.4% | [2] 18.6% | [3] 63.6% | [4] 41.9% | [5] 34.5% | [7] 22% | [8] 57.8% | [9] 26% | [10] 36.6%

c1ccc(CSc2nnc3c4c5c(sc4nc(-c4cccnc4)n23)CCCCCC5)cc1
inactive: [1] 20.1% | [2] 20.3% | [3] 95.2% | [4] 27.3% | [5] 71.2% | [6] 77% | [7] 36.4% | [8] 86.2% | [9] 100% | [10] 14%

CN(C)c1ccc(/C=C/C=N/NC(=O)c2cc(O)c(O)c(O)c2)cc1
inactive: [1] 99.9% | [2] 89.3% | [3] 102% | [4] 67.8% | [5] 99.3% | [6] 100% | [7] 90.9% | [8] 100% | [9] 102% | [10] 25.3%

COc1ccc(/C=C2/CN(CCC#N)C/C(=C\c3ccc(OC)cc3)C2=O)cc1
active: [1] -17.2% | [2] 1.11% | [6] 7.88% | [7] -26% | [9] 7.02%
inactive: [3] 59.7% | [4] 17.3% | [5] 13.4% | [8] 33.1% | [10] 39.4%
